# The campaign covered roughly 310,000 compounds. About 14,000 (4.5%) showed an effect of 50% or more. The effect is printed as a negative number. Only a selection was taken, and strong results are over-represented in it overall.
# Biological target: human ether-à-go-go-related gene (hERG) potassium channel (human, UniProt Q12809)
# Assay: primary screen, population patch clamp on CHO cells stably expressing hERG; higher = less effect of the substance
# 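Also: peak tail current of the secondary pulse compared with the same well before compound.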
# Chain of human ether-à-go-go-related gene (hERG) potassium channel (Q12809 whole entry, looked up): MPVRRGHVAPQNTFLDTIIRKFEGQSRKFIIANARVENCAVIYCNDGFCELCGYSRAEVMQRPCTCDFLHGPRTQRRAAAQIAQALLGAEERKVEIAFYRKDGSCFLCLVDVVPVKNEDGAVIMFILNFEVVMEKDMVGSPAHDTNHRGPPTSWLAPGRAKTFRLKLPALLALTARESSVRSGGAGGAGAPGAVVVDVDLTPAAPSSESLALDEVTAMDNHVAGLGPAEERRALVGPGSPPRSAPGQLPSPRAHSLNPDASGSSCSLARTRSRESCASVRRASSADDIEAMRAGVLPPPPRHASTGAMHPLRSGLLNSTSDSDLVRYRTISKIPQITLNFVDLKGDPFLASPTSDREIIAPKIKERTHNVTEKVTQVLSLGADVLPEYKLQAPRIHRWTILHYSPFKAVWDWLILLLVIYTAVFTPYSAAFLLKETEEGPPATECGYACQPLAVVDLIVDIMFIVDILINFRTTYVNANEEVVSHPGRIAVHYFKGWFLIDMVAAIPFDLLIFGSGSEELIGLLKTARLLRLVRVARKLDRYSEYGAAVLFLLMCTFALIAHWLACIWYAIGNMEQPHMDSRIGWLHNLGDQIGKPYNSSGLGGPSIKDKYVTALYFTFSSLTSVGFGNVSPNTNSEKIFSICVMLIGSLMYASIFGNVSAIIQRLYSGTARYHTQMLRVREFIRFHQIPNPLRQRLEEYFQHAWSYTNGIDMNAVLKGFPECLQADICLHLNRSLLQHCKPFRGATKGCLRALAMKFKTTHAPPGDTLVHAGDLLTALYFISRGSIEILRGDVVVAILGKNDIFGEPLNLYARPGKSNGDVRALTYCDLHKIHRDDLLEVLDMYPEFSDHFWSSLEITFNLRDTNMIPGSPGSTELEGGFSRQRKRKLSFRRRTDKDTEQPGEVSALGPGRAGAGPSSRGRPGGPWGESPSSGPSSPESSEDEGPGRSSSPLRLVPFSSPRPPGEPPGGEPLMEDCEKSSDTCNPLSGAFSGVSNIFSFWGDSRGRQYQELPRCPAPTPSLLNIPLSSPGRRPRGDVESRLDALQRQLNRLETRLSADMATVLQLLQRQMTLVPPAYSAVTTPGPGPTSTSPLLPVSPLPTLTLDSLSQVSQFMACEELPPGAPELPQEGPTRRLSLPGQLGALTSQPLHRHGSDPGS
row,SMILES,"hERG current change (%, negative = inhibition) at 10uM [%]"
1,O=C(C[n+]1ccccc1)N/N=C/c1cccs1.[Cl-],12
2,COc1ccc(OC)c(NC(=O)c2cnc(Nc3ccccc3OC)c3ccccc23)c1,-7.53
3,COc1ccc(NC(=O)C2CC(=O)OC2(C)C)cc1 (stereo not shown),3.44
4,COC(=O)CSc1nnc(-c2ccc(NS(=O)(=O)c3ccccc3)cc2)o1,9.9
5,CCc1ccc2[nH]c(=O)c(CN(CC3CCCO3)C(=S)NCc3ccco3)cc2c1 (stereo not shown),-21.6
6,COc1ccccc1CCC(=O)N1CCC(n2nccc2NC(=O)C2CCOC2)CC1 (stereo not shown),23.1
7,CCCc1nnc(NC(=O)CCC(=O)NC2CCCCCC2)s1,13.7
8,COc1ccc(CNC(=O)CCCNS(=O)(=O)c2cccc3nonc23)cc1,-1.27
9,COc1ccccc1/C=C/CN1CCCC(CCC(=O)NCc2ccc(F)c(F)c2)C1 (stereo not shown),-70
10,CCCCNC(=O)Nc1nnc(-c2ccc(OCC)cc2)o1,10.1
11,FC(F)(F)c1ccc2nnc(-c3c(Cl)cccc3Cl)n2c1,-4.48
12,O=c1c2cccc3c2c(nn1CN1CCOCC1)-c1ccccc1-3,-11.5
13,Cc1cccn2c(=O)c3cc(C(=O)NCC4CCCO4)c(=N)n(CCN4CCOCC4)c3nc12 (stereo not shown),-69.4
14,COc1ccc(CN(C)C(=O)c2cc(S(=O)(=O)N3CCOCC3)ccc2N2CCCC2)cc1,-35.2
15,O=C(Cc1ccc(Br)cc1)N1CCN(Cc2ccccc2)CC1,-30.9
16,CCN(CC)S(=O)(=O)c1ccc(NC(=O)c2cccc3c2C(=O)N(CCOC)C3)cc1,-1.36
17,C/C(N)=C(/C#N)C(=O)CSc1cc(C)c2cc(C)cc(C)c2n1,2.54
18,CN1CCc2c(sc(NC(=O)C3CCCN3S(=O)(=O)c3ccc(Cl)s3)c2C(N)=O)C1.Cl (stereo not shown),-63.6
19,O=c1[nH]cnc2c1cnn2Cc1ccccc1Cl,11.7
20,Cc1cccc(C)c1OCc1cc(C(=O)N2CCN(C3CCCC3)CC2)no1,-67.9
21,COc1cccc(/C=C2/Sc3ccc(C(=O)NCCN4CCCCCC4)cc3NC2=O)c1,-47.3
22,CCCCCn1c(=O)[nH]c2cc(C(=O)NCCN3CCCCC3C)ccc2c1=O (stereo not shown),-15.9

row,SMILES,"hERG current change (%, negative = inhibition) at 10uM [%]"
1,O=C(NCCc1ccccc1)c1ccccc1SCC(=O)N1CCCC1,-51.3
2,O=C(CSc1nnc(-c2ccccc2)c2ccccc12)NCCN1C(=O)CSC1=O,-27.6
3,O=C(c1ccc(CN2CCc3ccccc3C2)cc1)N1CCN(c2ccccc2)CC1,-46.3
4,CC(C)N1CCN(Cc2cc3c(cc2Cl)OCO3)CC1CCO (stereo not shown),-2.34
5,CC(=O)NC1CCN(CC(=O)Nc2cccc([N+](=O)[O-])c2)CC1,18.7
6,CN(c1ccccc1)S(=O)(=O)c1cccc(NC(=O)CN2CCCc3ccccc32)c1,-2.81
7,CCN(CC)CCCN(C(=O)Cn1nnc(-c2ccc(OC)c(OC)c2)n1)C(C(=O)NC(C)(C)C)c1ccc(F)cc1 (stereo not shown),-74.5
8,CSc1ccccc1NC(=O)CN(C)CC(=O)Nc1ccc(Cl)cc1[N+](=O)[O-],-31.6
9,CCN(CC)CCn1c(=N)n(CC(O)c2ccc(OC)c(OC)c2)c2ccccc21.Cl (stereo not shown),14.4
10,COc1cccc(C(CC(=O)O)NS(=O)(=O)c2ccc3c(c2)N(C(C)=O)CC(C)O3)c1 (stereo not shown),24.4
11,CC1CC(C)CN(S(=O)(=O)c2ccc3c(c2)oc(=O)n3CC(=O)NCc2cccnc2)C1 (stereo not shown),-17.2
12,O=C(N/C(=C\c1ccco1)C(=O)N1CCOCC1)c1ccc([N+](=O)[O-])cc1,-70.8
13,COc1ccc(CN2C(=O)COc3ccccc32)cc1,12
14,O=[N+]([O-])c1ccc(/C=N\N2CCN(c3ccc(Cl)cc3)CC2)cc1,16.8
15,Cc1ccc(NC(=O)c2sc(Cl)nc2-c2ccccc2)cc1C,3.94
16,COc1ccc(C2/C=C\CN(C(=O)c3ccccc3)[C@H](Cc3ccccc3)C(=O)N2Cc2ccc(F)cc2)cc1 (stereo partly shown),17
17,O=C1CN(S(=O)(=O)c2cccc(Cl)c2Cl)c2ccccc2N1,3.58
18,Cc1ccc(NC(=O)NC(=O)CN2CCC(C(N)=O)CC2)c(C)c1,12
19,CSC1=NSC2=NC(=O)/C(=C\c3ccc(OC(=O)c4ccco4)cc3)C(=N)N12,9.54
20,OCC1(CCOc2ccccc2)CCN(Cc2ccncc2)CC1,-41.5
21,O=C(Nc1ccccc1)C1CCN(S(=O)(=O)c2cccs2)CC1,-16.4
22,Cc1[nH]c2ccccc2c1/C=N/NC(N)=S,2.1

row,SMILES,"hERG current change (%, negative = inhibition) at 10uM [%]"
1,COc1ccc2[nH]c3c(c2c1)CCN1C(=O)N([C@@H](C)C(=O)NCC2CCCO2)C(=O)[C@]31C (stereo partly shown),-6.78
2,O=C(c1ccc(F)cc1)N1CCC(C(=O)N2CCN(S(=O)(=O)c3ccccc3Br)CC2)CC1,-32.6
3,COc1cc(CN2CCN(C(O)(c3ccccc3)c3ccccc3)CC2)cc(OC)c1OC.O=C(O)C(=O)O,-55.1
4,O=c1c2sccc2nc(SCc2cc(=O)n3cc(Cl)ccc3n2)n1Cc1ccccn1,-26.2
5,CCOc1ccc(CCNc2nc3c(c(=O)n(C)c(=O)n3C)n2CC)cc1OCC,3.1
6,COc1ccc(-c2nc(-c3ccccc3)ncc2S(C)(=O)=O)cc1,13
7,Cc1cc(C(=O)Nc2c(C)nn(Cc3ccccc3)c2C)on1,1.26
8,O=C(Nc1ccccc1C(=O)N1CCCCC1)c1ccccc1C(F)(F)F,27.6
9,COc1cc(C(=O)NC(=S)Nc2ccc3oc(=O)ccc3c2)cc(OC)c1OC,9.8
10,O=P1(Nc2cccnc2)COc2ccccc2OC1,30.6
11,O=C(CCC1N=C2c3ccccc3N=C(SCc3cccc(Cl)c3)N2C1=O)NCc1ccco1 (stereo not shown),-42.2
12,COc1ccc(N2CCCC2)c(NC(=O)COc2ccccc2Cl)c1,14.8
13,O=C(CCc1ccccc1)Nc1ccc(NC(=O)C2CCCCC2)nc1,7.57
14,COC(=O)[C@@]1(Cc2ccc(F)cc2)[C@H]2c3cc(C(=O)N4CCCC4)n(CCc4ccccn4)c3C[C@H]2CN1C(=O)c1ccccc1,-64.1
15,COc1ccc([N+](=O)[O-])cc1NC(=O)CCN1CCN(C)CC1,16.3
16,C(=N\NC1=Nc2cccc3cccc1c23)/c1cccnc1,-5.08
17,COc1cc(NC(=O)COc2ccc(Br)cc2)ccc1NC(=O)C(C)C,4.1
18,CCc1nc2ccc(C(=O)N3CCN(c4ccccc4)CC3)cc2nc1CC,-5.04
19,CC(C)Oc1ccc(C(=O)N2CCN(C(=O)c3ccco3)CC2)cc1,-29.6
20,Cc1ccc(NC(=O)CN2C(=O)c3ccccc3C2=O)nc1,6.21
21,Cc1ccc(C(=O)NCc2ccccn2)cc1S(=O)(=O)N1CCOCC1,8.99
22,CCOC(=O)CSc1nnc(CNC(=O)c2ccc(OC)cc2OC)n1-c1ccc(OC)cc1,-50.1

row,SMILES,"hERG current change (%, negative = inhibition) at 10uM [%]"
1,COc1ccc(C)cc1NC(=O)CN1CCN(c2ccccn2)CC1,-11.7
2,CCOc1ccc2oc(-c3ccccc3)c(C(=O)N3CCN(C)CC3)c2c1,-9.67
3,CC(Sc1nc(NC(C)(C)C)nc(N(C)C)n1)C(=O)Nc1ccccc1 (stereo not shown),10.9
4,O=C(NCCc1ccc(F)cc1)C(=O)NCC1CCCN1S(=O)(=O)c1ccccc1 (stereo not shown),-61.7
5,CCNS(=O)(=O)c1ccc(CCC(=O)NCCC2=CCCCC2)cc1,-23.6
6,COc1ccc(NC(=O)CN2CCc3ccccc3C2)c(OC)c1,-6.9
7,CCn1c(SCC(=O)NC2CCS(=O)(=O)C2)nnc1-c1ccccc1 (stereo not shown),5.49
8,CC(=O)Nc1ccc(S(=O)(=O)N2CCCC2C(=O)Nc2ccc(F)cc2)cc1 (stereo not shown),11.2
9,Cc1ccc(S(=O)(=O)N(C)c2ccc(C(=O)NCC3CCCO3)cc2)cc1 (stereo not shown),-16.7
10,COc1ccc(CNC(=O)C(c2ccco2)N(Cc2ccccc2)C(=O)Cc2cccs2)cc1 (stereo not shown),18
11,CC(C)N(Cc1nccn1C)C(=O)c1cc(COc2ccc(F)cc2Cl)on1,0.188
12,CC(C)NC(=O)Cn1nnc(-c2ccc(Cl)cc2)n1,4.9
13,Cc1ccc(CNc2ccc3c(c2)OCO3)cc1,-4.29
14,O=C(CSc1nc(=O)n2ccccc2n1)NCc1ccc2c(c1)OCO2,-37.8
15,O=C(c1cccc(S(=O)(=O)NCCOc2ccccc2)c1)N1CCN(c2ncccn2)CC1,-37.6
16,COC(=O)C1=C(C)N=c2s/c(=C/c3cccs3)c(=O)n2C1c1cccs1 (stereo not shown),-7.35
17,COC/C=C/C1=CC2=CC(=O)C(C)(OC(=O)c3cnc4ccccc4n3)C(=O)C2=CN1CCOC (stereo not shown),13.3
18,CCOc1cc(NS(C)(=O)=O)c(OCC)cc1NC(=O)c1cccs1,-15.8
19,C=CCN1C(=O)c2ccc(C(=O)N(C)CC(=O)Nc3ccc(Br)cc3C)cc2C1=O,-52.5
20,COC(=O)CCCC[C@@H]1SC[C@@H](NC(=O)OC)[C@@H]1NC(=O)OC,5.49
21,CC(=O)Nc1ccc(NC(=O)C2CC(=O)Nc3nc4ccccc4n32)cc1 (stereo not shown),24.6
22,CCOc1cc(/C=N/n2cnnc2)ccc1OS(=O)(=O)c1ccccc1,-57.7

# Source: paper PMC4336329 (PLoS ONE, 2015)
